# BAZ2B inh – BAZ2B (human) inhibition; Q9UIF8; AlphaScreen BAZ2B-H3K14Ac peptide displacement; Potency, µM (top dose mostly 114 µM), for inactives: at the highest dose activity change, negative = inhibition, hits mostly inhibitors; 360,000 compounds, 4.4% hits; AID 504333; further: on the % scale 0 is the no-effect control and ±100 the full control effect; nearly all actives have a fitted effect of over 60% in size
#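 Complex of BAZ2B and biotin-H3K14Ac (50 nM apiece) forms over 30 min at RT, then faces library compounds up to 110 uM for another 30 min; AlphaScreen beads added, 20 min dark incubation, luminescence read.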
# HP1b chromo inh – blocks HP1-beta chromodomain binding to methylated histone tails | AlphaScreen HP1-beta / biotin-H3K9me3 peptide binding | Potency, µM (top dose mostly 114 µM), for inactives: at the highest dose activity change, negative = inhibition, hits mostly inhibitors | 390,000 compounds, 0.56% hits | AID 540317; further: nearly all actives have a fitted effect of over 70% in size
#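 HP1-beta protein (50 nM final) preincubated 30 min at room temperature with biotinylated H3(1-18)K9me3 peptide (50 nM) in PBS pH 7.4, 0.01% Tween-20, then compound added for 30 min. AlphaScreen streptavidin donor/nickel chelate acceptor beads (10 ug/mL final), 30 min dark, luminescence read.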
# JMJD2A Tudor – inhibitors of human JMJD2A Tudor domain; O75164; AlphaScreen JMJD2A-Tudor / H3K4me3 peptide binding; Potency, µM (top dose mostly 114 µM), for the others: top-dose activity change, negative = inhibition, most hits filed as inhibitors; 390,000 compounds, 4.4% hits; further: on the % scale 0 is the no-effect control and ±100 the full control effect; nearly all actives have a fitted effect of over 50% in size
# G9a block – G9a (human) methyltransferase inhibition; Q96KQ7; G9a H3K9 monomethylation, AlphaScreen, 2 h; Potency, µM (series often up to 102 µM), inactives show top-dose activity, negative = inhibition, actives largely listed as inhibitors; 350,000 compounds, 8.8% hits; further: on the % scale 0 is the no-effect control and ±100 the full control effect; nearly all actives have a fitted effect of over 75% in size
#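 Readings reflect AlphaScreen signal from monomethyl-H3K9 antibody detection. HMT at 20 nM; substrate b-H3K9 500 nM; cofactor SAM 20 uM; 2 h RT reaction; compounds tested as titrations in qHTS with 15 min preincubation.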
# L3MBTL1 block – L3MBTL1 (human) inhibition. Q9Y468. AlphaScreen L3MBTL1–H3K9me1 peptide binding. Potency, µM (doses to about 57.1 µM), inactives show at the top dose activity, negative = inhibition, actives largely listed as inhibitors. 230,000 compounds, 0.66% hits; further: on the % scale 0 is the no-effect control and ±100 the full control effect; nearly all actives have a fitted effect of over 60% in size
# Target sequence (Q9Y468 whole entry, looked up): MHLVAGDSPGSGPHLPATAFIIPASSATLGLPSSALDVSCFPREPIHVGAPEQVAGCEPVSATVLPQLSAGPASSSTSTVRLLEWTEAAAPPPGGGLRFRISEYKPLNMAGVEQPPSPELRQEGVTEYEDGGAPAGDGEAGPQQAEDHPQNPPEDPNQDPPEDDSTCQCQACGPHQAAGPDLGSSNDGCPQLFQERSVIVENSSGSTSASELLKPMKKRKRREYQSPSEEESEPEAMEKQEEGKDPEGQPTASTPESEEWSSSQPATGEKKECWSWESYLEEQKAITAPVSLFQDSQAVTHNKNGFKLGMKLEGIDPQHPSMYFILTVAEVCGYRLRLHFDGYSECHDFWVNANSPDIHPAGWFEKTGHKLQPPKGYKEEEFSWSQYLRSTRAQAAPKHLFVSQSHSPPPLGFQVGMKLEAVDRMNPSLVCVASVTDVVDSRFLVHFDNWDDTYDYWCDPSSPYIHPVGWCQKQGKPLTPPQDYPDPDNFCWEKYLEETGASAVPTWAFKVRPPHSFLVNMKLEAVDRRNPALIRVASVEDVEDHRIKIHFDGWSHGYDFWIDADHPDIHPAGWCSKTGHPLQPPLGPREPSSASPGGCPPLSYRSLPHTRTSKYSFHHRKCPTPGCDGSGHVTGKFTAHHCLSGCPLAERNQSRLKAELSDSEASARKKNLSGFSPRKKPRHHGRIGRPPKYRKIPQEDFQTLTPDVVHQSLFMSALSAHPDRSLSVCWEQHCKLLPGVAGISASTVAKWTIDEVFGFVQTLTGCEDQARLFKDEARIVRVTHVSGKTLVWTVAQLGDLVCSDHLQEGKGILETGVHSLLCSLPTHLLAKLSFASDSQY
#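 Displacement of a biotinylated histone H3(1-15) peptide monomethylated at Lys9 (75 nM) from L3MBTL1 (50 nM) was measured by AlphaScreen after a 30 min room-temperature compound incubation; cefsulodin titration served as intraplate control.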
# An asterisk follows results filed as active; ? = inconclusive; . = no result shown; [ ] = remark or other dose. This is a sample that favours compounds with a hit; in the whole collection about 11% have one here. The call rests on the fitted dose curve; in most records, active means well fitted inhibition curve with a large enough effect; inconclusive means small, poorly fitted or top-dose-only effect; inactive means no such curve, though single readings can be large or run the other way. Potency means the concentration at half of the fitted maximal effect.
SMILES,BAZ2B inh,HP1b chromo inh,JMJD2A Tudor,G9a block,L3MBTL1 block
O=[N+]([O-])c1ccc(CSc2nc3ccccc3[nH]2)cc1,-37.5%,21.3%,-10.6%,28.2µM*,3.1%
O=C(Nc1ncccc1O)c1ccc(NS(=O)(=O)c2ccc3[nH]c(=O)[nH]c3c2)cc1,79.4µM*,-3.8%,-22.1%,70.8µM*,-9.3%
Cc1ccc(OCCSc2nnc(-c3ccncc3)n2C)cc1,-0.1%,22.2%,-1.5%,39.8µM*,4.0%
CC1CN(CCCCSc2ccccc2)CC(C)O1 (stereo not given),0.0%,36.6%,5.1%,8.1%,-0.7%
Cc1ccc(Sc2ncccc2[N+](=O)[O-])cc1,?,?,44.7µM*,?,.
C#CCOCCOCCOCCNc1nc(N2CCN(C(=O)CCCCCCCCCCNC(=O)[C@H]([C@@H](C)CC)n3cc(CCCCCN)nn3)CC2)nc(N2CCN(C(=O)CCCCCCCCCCNC(=O)[C@@H]([C@H](C)O)n3cc(C)nn3)CC2)n1,56.2µM*,?,56.2µM*,-8.2%[2.33 µM],-29.9%
COc1ccc(/C=N/n2cc(-c3ccccc3)nc2N)cc1,1.3%,8.7%,-34.0%,-1.4%[59 µM],-11.1%
Cc1cc2nnc(SCC(=O)Nc3cccc(S(=O)(=O)N4CCOCC4)c3)n2c2ccccc12,11.9%,15.0%,-10.6%,50.1µM*,1.1%
CCc1ccc(NC(=O)Cn2c(SCc3ccc(C)cc3)nc3ccncc32)cc1,.,24.6%[57 µM],-14.6%[57.1 µM],.,.
CCOC(=O)Cc1ccc(NC(=O)N(Cc2ccc(OC)cc2)C2CCN(C(C)=O)CC2)cc1,-2.1%,3.4%,-16.2%,2.5%[59 µM],.
S=c1[nH]c2cc3c(cc2[nH]1)OCCO3,-13.4%,2.6%,-31.8%,3.55µM*,0.0%
CCOc1cc(CNCc2ccccn2)ccc1OCC(=O)NC1CCCCC1,79.4µM*,1.2%,56.2µM*,2.8%[12.7 µM],.
O=C1NCCN/C1=C\C(=O)c1ccc(Br)cc1,-16.2%,10.8%,-24.9%,50.1µM*,-4.9%
O=C1c2c(O)cc(O)cc2O[C@@]12c1c(cc(O)c3c1O[C@H](c1ccc(O)cc1)[C@@H](O)C3)O[C@@H]2c1ccc(O)cc1,?,16.2%,-32.4%,50.1µM*,-11.4%
Cc1ccc(NC(=O)c2sc3nc[nH]c(=O)c3c2C)cc1C,-0.1%,24.4%[57 µM],-19.4%,-6.0%[59 µM],.
Cn1c(=O)c2c(ncn2CCO)n(C)c1=O,-16.4%,33.8%,-6.2%,-8.2%[59 µM],.
Cc1cccc(C(=O)NNS(=O)(=O)c2ccc(F)cc2)c1,-8.9%,24.6%,-3.0%,.,6.4%
Cc1ccc2c(c1)c(/C=C/c1cc[n+](C)cc1)c(C)n2C,-14.8%,8.3%,?,44.7µM*,.
Cc1ccccc1CSCCNC(=O)CN(c1ccccc1)S(=O)(=O)N(C)C,-7.3%,4.8%,44.7µM*,8.3%[59 µM],.
CC[n+]1c(/C=C(\C)SC)sc2ccccc21,79.4µM*,33.7%,?,79.4µM*,-7.2%
COc1ccc(CCNc2nc(-c3cccnc3)cs2)cc1OC,?,-6.4%,-35.3%,.,-5.5%
CC(C)CCN1C(=O)c2ccccc2CC1(C)C(=O)NC1CCC(C)CC1 (stereo not given),-1.2%,3.1%,-13.1%,4.6%[59 µM],.
CN(Cc1ccccc1)S(=O)(=O)c1ccc2[nH]c3c(c2c1)CCCCC3,-30.8%[57.1 µM],-8.9%,?,?,.
Cc1ccc(-n2c(Cn3ncc4ccccc4c3=O)n[nH]c2=S)cc1,?,39.0%,8.91µM*,7.94µM*,5.8%[11.4 µM]
CCN(c1ccccc1)S(=O)(=O)c1ccc(Cl)c(NC(=O)CN(C)C2CCN(C)CC2)c1,22.4µM*,?,?,11.2µM*,.
SMILES,BAZ2B inh,HP1b chromo inh,JMJD2A Tudor,G9a block,L3MBTL1 block
NC(N)=Nc1nc(CSCC/C(N)=N/S(N)(=O)=O)cs1,2.4%,19.4%,22.4µM*,-4.4%[59 µM],-1.2%
Cc1cc(C)n2nc(CNC(=O)c3ccc(Cl)cc3)nc2n1,6.5%,78.0%,1.3%,11.2%[59 µM],.
CCCCC(NC(=O)Cc1c(C)c2cc3c(-c4ccccc4)coc3c(C)c2oc1=O)C(=O)O (stereo not given),?,42.0%,-18.2%,-16.9%,.
CC1CCN(C(=O)c2cc(-c3ccc(Cl)cc3)on2)CC1,2.8%,46.4%,3.8%,4.5%[59 µM],.
N#CC1=C(N)N2C(=C(C#N)C1c1cccc(Br)c1)Nc1ccccc12 (stereo not given),2.5%,48.9%,-10.4%,10µM*,2.2%
COc1ccccc1OCCOCCOc1ccccc1Cl,79.4%,124.0%,57.5%,49.1%[59 µM],31.4%
Cc1ccc(CNC(=O)C2CCCN(S(=O)(=O)c3ccc4c(c3)oc(=O)n4C)C2)cc1 (stereo not given),-3.1%,60.7%,-5.6%,16.5%[59 µM],.
CC(=O)N/C(=N\c1nc(C)cc(C)n1)Nc1ccc2ccccc2c1,-21.6%,43.8%,-2.7%,79.4µM*,-1.4%
O=C1NCCN/C1=C\C(=O)c1ccccc1,?,15.1%,-28.0%,0.9%,.
Cc1nc(SCCOc2ccccc2)[nH]c(=O)c1Cc1ccccc1,3.3%,3.4%,-10.2%,3.8%,5.2%
CC1CCN(S(=O)(=O)c2cc(F)ccc2CN2C(=O)c3cccnc3C2=O)CC1,56.2µM*,56.0%,-2.0%,-2.4%,.
Cc1ccc(CNC(=O)Cn2cc(S(=O)(=O)Cc3cccc(Cl)c3)c3ccccc32)cc1,1.7%,16.1%,-7.3%,4.4%[59 µM],.
COc1ccc(-[n+]2c(C)cc(/C=C3\Sc4ccccc4N3C)cc2C)cc1,-14.6%,64.6%,-3.7%,50.1µM*,8.8%
NCCCC[C@H]1NC(=O)[C@H](CCC(=O)O)NC(=O)c2cc([N+](=O)[O-])cc(I)c2OCC[C@@H](C(N)=O)NC1=O,-37.6%,-22.8%,50.1µM*,25.1µM*,-8.1%
NC(=O)CNc1n[nH]c(=S)[nH]c1=O,-5.5%,-4.2%,20µM*,.,27.2%
COc1cc(/C=C2/C(=N)N3N=C(CC(=O)N4CCOCC4)SC3=NC2=O)ccc1OCc1ccc(F)cc1,-23.1%,9.9%,4.47µM*,12.4%,.
CCCNC(=O)c1ccc(N2CCC3(CC2)CC(c2cccc(Br)c2)=NO3)c([N+](=O)[O-])c1,?,21.0%,-31.4%,79.4µM*,-12.6%
CCCCn1c(SCC(=O)c2ccc(OC)c(OC)c2)nc2cc(S(N)(=O)=O)ccc21,-0.6%,23.7%,-10.3%,50.1µM*,.

# High-throughput results from PubChem.
